Experimental data reported in the supplement of paper PMC10849652.
The full data set covers some 8,800 targets. This sample favours those with a hit. About 0.5% of all pairs of compound and target were hits.

compound: NC(=O)Nc1cc(-c2cccc(F)c2)sc1C(=O)N[C@H]1CCCNC1; assay: log2 fold change, soluble protein after heating vs DMSO (PISA); higher = thermal stabilisation; K562 lysate, 10 uM; active = over 0.2 and 3.5 SD of the protein, either way, in both replicates (recomputed)
Summary of the method: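 Log-two fold change in thermal stability relative to solvent controls is reported from duplicates. For each sample, crude K562 extract from dounce-homogenised pellets in PBS pH 7.4 with 1 mM MgCl2, at 1 mg/mL protein, was treated with 10 μM compound for 30 min. Aliquots heated for 3 min across 48°C-58°C were pooled, brought to 0.5% NP-40 at 4°C and cleared at 21,000xg for 90 min. The supernatant was quantified by TMTpro 16plex LC-MS/MS with channel sums equalised.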

Chain of UniProt Q8TC12 (Q8TC12 whole entry, looked up): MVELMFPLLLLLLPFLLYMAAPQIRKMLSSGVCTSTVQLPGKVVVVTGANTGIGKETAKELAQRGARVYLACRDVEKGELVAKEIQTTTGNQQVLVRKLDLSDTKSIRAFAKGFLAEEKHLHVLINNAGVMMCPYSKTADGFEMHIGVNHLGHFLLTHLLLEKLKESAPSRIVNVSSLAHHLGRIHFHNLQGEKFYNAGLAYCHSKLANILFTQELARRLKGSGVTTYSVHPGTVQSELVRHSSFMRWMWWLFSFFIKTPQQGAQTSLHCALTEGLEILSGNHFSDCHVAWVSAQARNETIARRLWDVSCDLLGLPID
Chain of UniProt Q9NW64 (Q9NW64 whole entry, looked up): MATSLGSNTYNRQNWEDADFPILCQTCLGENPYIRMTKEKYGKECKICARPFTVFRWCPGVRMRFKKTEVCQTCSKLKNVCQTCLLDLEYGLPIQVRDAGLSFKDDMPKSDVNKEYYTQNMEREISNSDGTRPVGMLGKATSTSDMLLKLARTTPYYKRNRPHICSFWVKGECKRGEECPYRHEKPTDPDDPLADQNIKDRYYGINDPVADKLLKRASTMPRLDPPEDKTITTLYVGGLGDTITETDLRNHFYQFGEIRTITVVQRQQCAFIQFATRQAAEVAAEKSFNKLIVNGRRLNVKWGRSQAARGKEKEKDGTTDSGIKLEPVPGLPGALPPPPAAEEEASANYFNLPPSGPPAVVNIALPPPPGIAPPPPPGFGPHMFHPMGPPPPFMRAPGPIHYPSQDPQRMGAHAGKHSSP
Chain of UniProt Q13530 (Q13530 whole entry, looked up): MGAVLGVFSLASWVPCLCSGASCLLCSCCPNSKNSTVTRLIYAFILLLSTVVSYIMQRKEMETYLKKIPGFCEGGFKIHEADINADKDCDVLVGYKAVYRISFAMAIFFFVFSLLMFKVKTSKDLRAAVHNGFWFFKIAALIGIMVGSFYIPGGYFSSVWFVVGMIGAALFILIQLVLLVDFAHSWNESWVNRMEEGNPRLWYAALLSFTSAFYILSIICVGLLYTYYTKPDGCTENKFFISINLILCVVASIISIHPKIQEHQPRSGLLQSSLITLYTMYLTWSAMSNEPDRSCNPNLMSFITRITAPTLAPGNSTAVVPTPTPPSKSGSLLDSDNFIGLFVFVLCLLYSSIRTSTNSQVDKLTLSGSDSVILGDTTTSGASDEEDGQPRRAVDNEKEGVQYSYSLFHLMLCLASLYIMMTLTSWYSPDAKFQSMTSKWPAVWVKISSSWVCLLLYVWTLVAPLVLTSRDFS
Chain of UniProt Q8WWV3 (Q8WWV3 whole entry, looked up): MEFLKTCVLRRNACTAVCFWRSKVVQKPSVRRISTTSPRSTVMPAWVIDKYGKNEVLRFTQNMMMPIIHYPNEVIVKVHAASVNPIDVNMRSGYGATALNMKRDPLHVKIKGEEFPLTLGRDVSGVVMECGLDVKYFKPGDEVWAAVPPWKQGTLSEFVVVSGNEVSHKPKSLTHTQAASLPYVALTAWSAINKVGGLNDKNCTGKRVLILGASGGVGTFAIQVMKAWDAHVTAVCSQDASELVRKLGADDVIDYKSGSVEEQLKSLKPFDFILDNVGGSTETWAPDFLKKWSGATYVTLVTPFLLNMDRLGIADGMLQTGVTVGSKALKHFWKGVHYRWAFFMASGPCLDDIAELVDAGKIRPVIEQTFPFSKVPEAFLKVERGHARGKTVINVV
Chain of UniProt Q9Y4B4 (Q9Y4B4 whole entry, looked up): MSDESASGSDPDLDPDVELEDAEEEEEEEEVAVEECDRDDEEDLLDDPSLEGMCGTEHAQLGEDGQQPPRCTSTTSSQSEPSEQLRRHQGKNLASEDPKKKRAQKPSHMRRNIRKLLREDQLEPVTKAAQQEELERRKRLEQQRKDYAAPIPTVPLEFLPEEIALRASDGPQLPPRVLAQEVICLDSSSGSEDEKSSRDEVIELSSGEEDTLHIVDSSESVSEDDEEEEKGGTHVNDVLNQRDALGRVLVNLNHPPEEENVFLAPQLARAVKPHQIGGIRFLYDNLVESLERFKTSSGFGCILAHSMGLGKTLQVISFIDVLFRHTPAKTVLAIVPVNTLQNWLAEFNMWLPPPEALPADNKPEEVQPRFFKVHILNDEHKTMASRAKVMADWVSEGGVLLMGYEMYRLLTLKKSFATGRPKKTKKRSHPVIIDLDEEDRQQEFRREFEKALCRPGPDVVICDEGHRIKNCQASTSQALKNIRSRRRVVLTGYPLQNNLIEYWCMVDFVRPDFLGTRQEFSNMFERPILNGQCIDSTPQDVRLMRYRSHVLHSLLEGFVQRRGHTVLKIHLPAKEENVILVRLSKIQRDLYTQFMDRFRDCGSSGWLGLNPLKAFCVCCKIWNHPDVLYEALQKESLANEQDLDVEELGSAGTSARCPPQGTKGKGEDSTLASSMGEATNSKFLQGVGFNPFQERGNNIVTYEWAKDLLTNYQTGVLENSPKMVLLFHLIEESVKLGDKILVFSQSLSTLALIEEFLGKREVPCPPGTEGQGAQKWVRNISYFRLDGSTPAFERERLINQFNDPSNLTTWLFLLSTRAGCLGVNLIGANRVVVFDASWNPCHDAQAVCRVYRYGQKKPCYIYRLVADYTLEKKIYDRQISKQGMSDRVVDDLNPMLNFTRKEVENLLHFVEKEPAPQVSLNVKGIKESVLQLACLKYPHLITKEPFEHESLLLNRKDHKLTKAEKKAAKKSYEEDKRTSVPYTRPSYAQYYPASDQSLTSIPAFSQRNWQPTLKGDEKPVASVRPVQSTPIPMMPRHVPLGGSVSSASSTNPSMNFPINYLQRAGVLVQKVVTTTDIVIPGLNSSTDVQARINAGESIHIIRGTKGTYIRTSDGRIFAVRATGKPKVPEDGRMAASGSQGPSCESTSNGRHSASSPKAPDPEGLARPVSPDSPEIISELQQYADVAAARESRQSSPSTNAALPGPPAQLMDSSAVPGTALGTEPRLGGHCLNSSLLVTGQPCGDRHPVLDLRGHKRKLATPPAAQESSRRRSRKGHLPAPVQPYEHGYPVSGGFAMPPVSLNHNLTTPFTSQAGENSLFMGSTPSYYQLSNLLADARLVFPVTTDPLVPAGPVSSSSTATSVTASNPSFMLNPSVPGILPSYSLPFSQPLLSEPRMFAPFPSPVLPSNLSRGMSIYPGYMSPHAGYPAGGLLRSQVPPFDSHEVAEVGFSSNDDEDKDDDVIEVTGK
Chain of UniProt Q9NR31 (Q9NR31 whole entry, looked up): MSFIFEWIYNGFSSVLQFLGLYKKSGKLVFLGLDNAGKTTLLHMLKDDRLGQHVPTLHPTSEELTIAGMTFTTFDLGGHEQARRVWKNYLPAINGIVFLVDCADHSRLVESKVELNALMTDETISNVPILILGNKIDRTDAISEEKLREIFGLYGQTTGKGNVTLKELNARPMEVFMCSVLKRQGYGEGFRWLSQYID
Chain of UniProt P51159 (P51159 whole entry, looked up): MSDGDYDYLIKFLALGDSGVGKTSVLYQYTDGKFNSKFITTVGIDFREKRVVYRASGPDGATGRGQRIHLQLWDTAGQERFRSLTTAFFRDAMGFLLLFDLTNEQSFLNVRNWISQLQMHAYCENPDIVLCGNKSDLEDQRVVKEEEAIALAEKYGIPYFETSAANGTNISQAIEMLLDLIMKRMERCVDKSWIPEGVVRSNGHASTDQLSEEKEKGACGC
Chain of UniProt P53611 (P53611 whole entry, looked up): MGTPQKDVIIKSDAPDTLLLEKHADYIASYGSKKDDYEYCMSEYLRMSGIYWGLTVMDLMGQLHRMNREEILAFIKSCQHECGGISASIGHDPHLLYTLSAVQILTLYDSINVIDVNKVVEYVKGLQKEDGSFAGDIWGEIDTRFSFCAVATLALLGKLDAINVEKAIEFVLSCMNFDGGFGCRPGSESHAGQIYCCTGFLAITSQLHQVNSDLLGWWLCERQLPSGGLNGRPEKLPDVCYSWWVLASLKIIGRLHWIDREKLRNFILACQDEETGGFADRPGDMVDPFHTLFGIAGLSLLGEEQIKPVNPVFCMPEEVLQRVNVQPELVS
Chain of UniProt Q96LT9 (Q96LT9 whole entry, looked up): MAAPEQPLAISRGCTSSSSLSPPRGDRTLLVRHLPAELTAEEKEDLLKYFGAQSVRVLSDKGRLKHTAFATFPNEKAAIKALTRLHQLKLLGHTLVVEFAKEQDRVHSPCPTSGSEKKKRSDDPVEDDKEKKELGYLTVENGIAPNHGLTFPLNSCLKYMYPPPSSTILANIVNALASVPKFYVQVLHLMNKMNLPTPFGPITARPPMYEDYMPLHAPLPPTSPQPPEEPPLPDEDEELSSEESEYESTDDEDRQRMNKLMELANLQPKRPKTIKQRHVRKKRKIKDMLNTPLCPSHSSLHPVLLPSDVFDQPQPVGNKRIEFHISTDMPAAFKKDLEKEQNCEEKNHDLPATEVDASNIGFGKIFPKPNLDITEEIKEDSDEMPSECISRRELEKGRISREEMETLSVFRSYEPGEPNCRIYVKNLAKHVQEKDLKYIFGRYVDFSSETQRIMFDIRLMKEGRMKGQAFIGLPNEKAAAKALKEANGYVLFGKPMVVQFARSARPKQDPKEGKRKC
Chain of UniProt Q86U06 (Q86U06 whole entry, looked up): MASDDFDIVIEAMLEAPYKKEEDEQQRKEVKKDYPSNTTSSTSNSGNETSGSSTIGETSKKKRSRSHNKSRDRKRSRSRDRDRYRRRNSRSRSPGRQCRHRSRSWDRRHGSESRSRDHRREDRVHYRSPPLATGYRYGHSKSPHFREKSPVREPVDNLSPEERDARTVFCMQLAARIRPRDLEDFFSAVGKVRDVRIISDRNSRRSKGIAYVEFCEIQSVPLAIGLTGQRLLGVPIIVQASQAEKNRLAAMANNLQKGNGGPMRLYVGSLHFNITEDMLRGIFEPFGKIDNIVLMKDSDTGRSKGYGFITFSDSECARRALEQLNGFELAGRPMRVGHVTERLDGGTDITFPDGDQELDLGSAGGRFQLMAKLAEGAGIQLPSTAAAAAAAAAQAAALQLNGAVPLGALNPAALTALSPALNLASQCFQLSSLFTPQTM

log2 fold change, inactive:
RAPGEF2, A0A2R8YGD3 0.054
RAB27A (UniProt P51159) -0.024
RPL31 (UniProt P62899) -0.004
RBBP7 isoform 2 (UniProt Q16576) 0.01
RAP1GAP isoform 4 (UniProt P47736) 0.029
RBM22 (UniProt Q9NW64) -0.027
RABGGTB (UniProt P53611) 0.033
RNF113A (UniProt O15541) -0.068
RPS6KA3 (UniProt P51812) 0.133
SERINC3 (UniProt Q13530) 0.04
RRM1 (UniProt P23921) 0.016
RDH11 (UniProt Q8TC12) 0.103
RABEPK (UniProt Q7Z6M1) -0.018
RAE1 (UniProt P78406) 0.026
RNPC3 (UniProt Q96LT9) -0.063
SAR1A (UniProt Q9NR31) -0.055
SCML2 (UniProt Q9UQR0) 0.048
RIOK3 (UniProt O14730) 0.01
RBM23 isoform 2 (UniProt Q86U06) -0.024
RAF1 isoform 2 (UniProt P04049) 0.063
RTN4IP1 (UniProt Q8WWV3) -0.055
RAD54L2 (UniProt Q9Y4B4) -0.013
RAP1B (UniProt F5GZG1) 0.087
